For ten compounds, Potency, max response and activation results are on record in PubChem BioAssay (NCATS).

The structures appear in SMILES notation. Values joined by “and” are separate entries in the source; they are usually repeats but may differ in a detail not shown here. Equal entries are not always repeated. Records with an inconclusive call do not appear. Active and inactive are the calls of the source. Unless noted, calls come from the whole dose curve; as a rule, active = well fitted curve in the direction sought with a large enough effect; inconclusive = small, poorly fitted or top-dose-only effect, or another doubt; inactive = no such curve, though single readings can be large; an effect the other way counts as inactive or inconclusive.

A short description of assay [1]: Cell Viability - H-4-II-E (AID 543).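 Note: cells exposed to compound for 40 hours; % is set by controls: 0 for no effect and ±100 for the full control effect; nearly all actives have a fitted effect of over 35% in size.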 Summed up:
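AC50 from Hill-modelled qHTS concentration-response curves. H-4-II-E rat hepatoma cells in complete medium, 40 hr exposure at 37 °C, viability by CellTiter-Glo ATP luminescence.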

Assay [2] can be described thus: Cell Viability - LYMP2-001 (AID 921).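 Note: 0% = DMSO only and full inhibition = tetraoctylammonium bromide control wells; nearly all actives have a fitted effect of over 70% in size.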 Summed up:
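Human lymphoblastoid cells (Coriell), 2500 per well, were preincubated 5 hr at 37 C, then exposed to compounds in complete medium for 24 hr at 37 C. Cellular ATP was read by CellTiter-Glo luminescence; AC50 from Hill fits of concentration-response data.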

The nature of assay [3]: Cell Viability - LYMP2-003 (AID 965).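 For activity change, negative = cytotoxicity: 0% = DMSO only and full effect = 92 µM tetraoctylammonium bromide.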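 Note: cells exposed to compounds for 24 h before reading; nearly all actives have a fitted effect of over 50% in size.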 Note: potency is the fitted concentration of half-maximal effect. The method, boiled down: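 Human lymphoblastoid cells (2500/well) were pre-incubated 5 hr at 37 C, then exposed to compounds over a concentration range for 24 hr at 37 C. Intracellular ATP was read by CellTiter-Glo luminescence; AC50 came from Hill-equation fits.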
Assay [4] in a line: Cell Viability - LYMP2-011 (AID 969).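 Note: 0% = DMSO only and full inhibition = 92 µM tetraoctylammonium bromide; nearly all actives have a fitted effect of over 60% in size.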 The method, boiled down:
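Cells seeded at 2500 per well rest 5 hr before compound addition, then incubate 24 hr at 37 C. CellTiter-Glo reagent is added for 30 min at room temperature before luminescence detection.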

Assay [5] is described as follows: Cell Viability - LYMP2-019 (AID 973).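 Note: 0% = DMSO alone and full effect = 92 µM tetraoctylammonium bromide; nearly all actives have a fitted effect of over 55% in size.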 Summed up:
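AC50 values come from Hill-equation modelling of qHTS concentration-response curves, where viability is measured as luciferase-based ATP luminescence in the lymphoblastoid line after 24 hr compound exposure in complete culture medium.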

The nature of assay [6]: Cell Viability - LYMP2-021 (AID 974).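 Note: compound exposure lasts 24 hours at 37 °C; % is set by controls: 0 for no effect and ±100 for the full control effect; nearly all actives have a fitted effect of over 55% in size.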 Summed up: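 In qHTS format, compounds are tested against 2500 lymphoblastoid cells per well for 24 h; viable cell number is inferred from ATP-driven luciferase light, and Hill-equation fitting yields AC50 values.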
The nature of assay [7]: Cell Viability - LYMP2-002 (AID 977).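 Note: plate controls were DMSO only for no effect and 92 µM tetraoctylammonium bromide for full effect.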 Summed up:
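Human lymphoblastoid cells (2500/well) in complete medium were preincubated 5 hr at 37 C, then exposed to compounds for 24 hr at 37 C. Intracellular ATP was read by CellTiter-Glo luminescence; AC50 came from Hill-equation concentration-response fits.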

Assay [8] can be described thus: Cell Viability - LYMP2-007 (AID 979).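 Note: cells exposed to compound for 24 h before reading; 0% = DMSO only and the negative end = 92 µM tetraoctylammonium bromide; nearly all actives have a fitted effect of over 60% in size.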 The method, boiled down: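 Measured via luciferase-based ATP quantitation: lymphoblastoid cells, 24 hr compound exposure at 37 C, AC50 from Hill fits.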
A short description of assay [9]: Cell Viability - LYMP2-014 (AID 983).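 Note: plate controls were DMSO only for no effect and 92 µM tetraoctylammonium bromide for full effect; nearly all actives have a fitted effect of over 50% in size.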 Summed up:
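Quantitative HTS in lymphoblastoid cells: 24 hr compound exposure, then CellTiter-Glo ATP luminescence. Positive control was tetraoctylammonium bromide, 6.4pM to 92 uM.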

Assay [10] is described as follows: Cell Viability - LYMP2-016 (AID 984). Note: % is set by controls: 0 for no effect and ±100 for the full control effect; nearly all actives have a fitted effect of over 55% in size. The method, boiled down: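 Human lymphoblastoid cells (LYMP2-016), 2500/well in complete medium, preincubated 5 hr at 37 C, then compound-treated 24 hr at 37 C. Intracellular ATP read by CellTiter-Glo luminescence after 30 min at room temperature; AC50 from Hill-equation concentration-response fits.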
Assay [11] in a line: Cell Viability - LYMP2-020 (AID 986).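 Note: plate controls were DMSO only for no effect and tetraoctylammonium bromide at 92 µM for full effect; nearly all actives have a fitted effect of over 55% in size.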 The method, boiled down:
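Cells at 2500 per well receive a 24 hr compound exposure at 37 C. Viability is measured as ATP-dependent luciferase luminescence, with AC50 modeled from qHTS concentration-response curves.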

Assay [12] is described as follows: qHTS assay for small molecule agonists of retinoid X receptor alpha signaling (AID 588544). As to conditions: HEK293T RXRa-UAS-bla, beta-lactamase reporter, 18 h; 530 nm emission. Background: qHTS replaces the single test concentration by a dilution series.
In assay [13] the target is Voltage-gated inwardly rectifying potassium channel KCNH2 (Homo sapiens) (UniProt Q12809). Description: qHTS Assay for Small Molecule Inhibitors of the Human hERG Channel Activity (AID 588834).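 Note: lower thallium flux fluorescence means stronger hERG block; nearly all actives have a fitted effect of over 50% in size.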 Note: potency is the fitted concentration of half-maximal effect. Summed up: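 In hERG-transduced U2OS cells, dye-loaded for 1 hr at room temperature in dark, test compounds incubated 10 min at 37 °C before thallium stimulation. AC50 values derived by Hill modelling of concentration-response.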

Assay [14] is described as follows: qHTS assay for small molecule activators of the p53 signaling pathway (AID 651743; active = well fitted activation curve with a large enough effect in the signal ratio, not every such curve was filed as active; the % refers to the signal ratio; note: % of control where 0% means no effect). As to conditions: HCT-116 p53RE-bla, beta-lactamase FRET ratio, 16 h; activation: stronger effect = higher value. Summed up:
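A beta-lactamase reporter under p53 response element control, stably carried by HCT-116 cells, reported pathway activation. Test compounds were applied for 16 hours at 37 C, and fluorescence was measured 2 hours after adding the B/G FRET substrate.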

Assay [15] is described as follows: qHTS assay for small molecule disruptors of the mitochondrial membrane potential - 1 hr assay (AID 651754; calls by dose curve; note: nearly all actives have a fitted effect of over 35% in size; note: potency is the fitted concentration of half-maximal effect). The method, boiled down: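 In this qHTS format, a 1 hr compound treatment of HepG2 cells precedes Mito-MPS staining, and membrane potential is judged from aggregate (red) against monomer (green) fluorescence intensity.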
Assay [16] in a line: Cell Viability - Renal Proximal Tubule (AID 545).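 For activity change, negative = cytotoxicity: 0% = DMSO only and -100% = 100 µM tamoxifen.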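 Note: cells exposed to compound for 40 hours; nearly all actives have a fitted effect of over 40% in size.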 Note: potency is the fitted concentration of half-maximal effect. As to conditions: renal proximal tubule cells viability, primary cells of rat origin; activity change, negative = cytotoxicity: at 91.7 µM (top of the series). The method, boiled down: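 Primary rat renal proximal tubule cells (1000/well) were treated with compounds for 40 hr at 37 °C in complete medium. Intracellular ATP was measured by CellTiter-Glo luminescence, and AC50 values came from Hill-equation fits of concentration-response data.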

Assay [17] can be described thus: MultiTox-Fluor Cytotoxicity Assay - LYMP1-001 - Live Cells (AID 947).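 Note: 0% = DMSO only and full inhibition = tetraoctylammonium bromide control.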
Assay [18] can be described thus: Cell Viability - LYMP2-004 (AID 966).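 Note: plate controls were DMSO only for no effect and tetraoctylammonium bromide control for full effect; nearly all actives have a fitted effect of over 65% in size.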 The method, boiled down:
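Viable-cell number estimated from ATP luminescence (CellTiter-Glo) in 2500 human lymphoblastoid cells/well after 24 hr at 37 C with compound. AC50 fitted to the standard Hill equation.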

Assay [19] in a line: Cell Viability - LYMP2-005 (AID 967).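 Note: plate controls were DMSO only for no effect and 92 µM tetraoctylammonium bromide control for full effect.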 Summed up:
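CellTiter-Glo luminescence (cellular ATP) read-out; LYMP2-005 lymphoblastoid cells, 2500/well, 5 h pre-incubation, then 24 h compound exposure at 37 C in complete medium. Tetraoctylammonium bromide positive control; AC50 by standard Hill fit.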

A short description of assay [20]: Cell Viability - LYMP2-012 (AID 982).

Sequence of Voltage-gated inwardly rectifying potassium channel KCNH2 (Homo sapiens) (Q12809 whole entry, looked up): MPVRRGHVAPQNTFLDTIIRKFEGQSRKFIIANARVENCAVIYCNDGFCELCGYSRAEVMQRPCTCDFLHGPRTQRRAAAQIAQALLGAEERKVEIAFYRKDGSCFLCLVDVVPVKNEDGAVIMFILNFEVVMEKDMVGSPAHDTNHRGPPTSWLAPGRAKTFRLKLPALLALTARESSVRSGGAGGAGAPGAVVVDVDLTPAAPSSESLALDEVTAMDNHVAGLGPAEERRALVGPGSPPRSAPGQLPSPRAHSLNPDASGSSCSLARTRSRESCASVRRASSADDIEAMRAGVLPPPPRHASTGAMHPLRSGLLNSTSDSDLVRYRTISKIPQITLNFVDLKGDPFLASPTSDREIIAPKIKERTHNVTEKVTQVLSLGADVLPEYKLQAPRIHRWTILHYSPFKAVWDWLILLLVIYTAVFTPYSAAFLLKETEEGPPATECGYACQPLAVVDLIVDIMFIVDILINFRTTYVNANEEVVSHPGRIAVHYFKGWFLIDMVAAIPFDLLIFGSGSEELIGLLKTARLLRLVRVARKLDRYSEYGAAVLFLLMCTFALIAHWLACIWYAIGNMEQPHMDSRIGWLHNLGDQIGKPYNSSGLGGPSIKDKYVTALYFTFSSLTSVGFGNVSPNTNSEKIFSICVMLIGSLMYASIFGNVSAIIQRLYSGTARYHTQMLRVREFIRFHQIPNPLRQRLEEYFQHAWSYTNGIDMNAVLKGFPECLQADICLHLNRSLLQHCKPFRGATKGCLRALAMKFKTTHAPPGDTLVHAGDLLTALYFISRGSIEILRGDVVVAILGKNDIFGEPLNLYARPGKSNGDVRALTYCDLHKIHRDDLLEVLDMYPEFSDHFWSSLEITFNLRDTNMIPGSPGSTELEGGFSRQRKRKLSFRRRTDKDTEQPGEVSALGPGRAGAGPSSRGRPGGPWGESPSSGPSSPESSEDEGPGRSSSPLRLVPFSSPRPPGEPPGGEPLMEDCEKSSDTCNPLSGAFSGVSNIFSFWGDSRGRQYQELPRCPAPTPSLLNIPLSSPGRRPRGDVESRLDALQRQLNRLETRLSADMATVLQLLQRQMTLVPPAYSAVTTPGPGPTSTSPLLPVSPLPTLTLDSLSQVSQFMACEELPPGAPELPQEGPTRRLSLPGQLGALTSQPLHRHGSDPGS

For the compound `CC(/C=C/C=C(C)/C=C/C(=O)O)=C\C=C\C=C(C)\C=C\C=C(C)\C=C\C(=O)O`, the Potency entry in [1], in assay [2], in assay [4], in assay [5], in [6] and in [7] was “inactive” throughout. Also, the Potency entry in assay [8], in assay [9], in [10], in [11], in assay [13] and in assay [15] was “inactive” throughout. In addition, the Potency in [3] is 50.1 µM (active). Moreover, the max response in assay [12] amounted to 4.44%. Further, the activation in assay [14] was -5.5% (inactive).
Turning to `Brc1cc(Oc2cc(Br)c(Br)c(Br)c2Br)c(Br)c(Br)c1Br`, the Potency result in assay [1], in assay [16], in assay [2], in assay [17], in assay [3] and in [18] was “inactive” each time. In addition, the Potency result in [19], in assay [4], in [5], in [6], in assay [7] and in [8] was “inactive” throughout. For the same compound, the Potency result in assay [20], in assay [9], in assay [10], in assay [11], in assay [13] and in assay [15] was “inactive” each time. The max response in assay [12] was found to be 21.6%. In assay [14], the activation was -8.15% (inactive) and -4.88% (inactive).
With `O=[N+]([O-])c1ccccc1Nc1ccccc1`, the Potency entry in assay [1], in [16], in [17], in assay [3], in assay [18] and in [19] was “inactive” each time. In addition, the Potency result in assay [4], in assay [5], in [6], in [7], in [8] and in assay [20] was “inactive” in each case. Moreover, the Potency result in assay [9], in [10] and in assay [11] was “inactive” each time. Also, the max response in assay [12] is -18.5%. In addition, the Potency in assay [13] is 35.5 µM (active). In addition, in assay [14], the activation was -4.76% (inactive).
For the compound `CCc1ccc(C(c2ccc(CC)cc2)C(Cl)Cl)cc1`, the Potency result in [1], in assay [16], in assay [2], in assay [17], in assay [3] and in assay [18] was “inactive” in each case. Besides, the Potency entry in assay [19], in assay [4], in assay [5], in assay [6], in [7] and in assay [8] was “inactive” each time. The Potency entry in assay [20], in assay [9], in assay [10], in assay [11] and in assay [15] was “inactive” in each case. Moreover, the activation in assay [14] was -0.867% (inactive).
`C[Si](C)(C)Cl`: the Potency result in assay [1], in assay [16], in assay [2], in [3], in [18] and in [19] was “inactive” each time. The Potency result in assay [4], in assay [5], in assay [6], in assay [7], in assay [8] and in [20] was “inactive” in each case. Further, the Potency result in assay [9], in [10], in assay [11], in assay [13] and in assay [15] was “inactive” throughout. The max response in assay [12] is 8.09%. In [14], the activation was -2.87% (inactive).
Turning to `c1ccncc1`, the Potency entry in assay [1], in assay [16], in assay [2], in [17], in assay [3] and in [18] was “inactive” throughout. Further, the Potency entry in assay [19], in [4], in assay [5], in assay [6], in [7] and in [8] was “inactive” each time. In addition, the Potency result in assay [20], in assay [9], in assay [10], in assay [11], in assay [13] and in [15] was “inactive” in each case. Further, in assay [12], the max response was determined as 1.38%. The activation in assay [14] was -0.205% (inactive).
As to `S=C(NC1CCCCC1)NC1CCCCC1`, the Potency result in assay [16], in assay [2], in assay [17], in [3], in [18] and in assay [19] was “inactive” throughout. The Potency entry in assay [4], in [5], in assay [6], in assay [7], in assay [8] and in assay [20] was “inactive” throughout. For the same compound, the Potency entry in assay [9], in assay [10], in assay [11] and in [13] was “inactive” in each case. Besides, the max response in assay [12] amounted to 7.4%.
For `C=CC1CO1` (configuration not stated), the Potency result in assay [1], in assay [16], in [2], in assay [17], in [3] and in assay [18] was “inactive” in each case. Besides, the Potency result in [19], in [4], in assay [5], in assay [6], in [7] and in assay [8] was “inactive” each time. Besides, the Potency result in assay [20], in assay [9], in assay [10], in [11], in assay [13] and in [15] was “inactive” in each case. Besides, in [12], the max response was -16.9%. Also, the activation in assay [14] is -3.74% (inactive).
With `Cc1c(C(=O)O)c(O)cc2c1C(=O)c1c(O)c([C@H]3O[C@H](CO)[C@@H](O)[C@H](O)[C@H]3O)c(O)c(O)c1C2=O`, the Potency in [16] was 31.6 µM (active). Moreover, the Potency entry in [17], in assay [7], in assay [11] and in [15] was “inactive” throughout. Besides, in assay [12], the max response was -6.4%. Moreover, the activation in assay [14] is 0.0222% (inactive).
Regarding `Nc1ccc2c(c1)C(=O)c1ccccc1C2=O`, the Potency result in [17], in assay [3], in assay [18], in assay [19], in [8] and in assay [20] was “inactive” throughout. The Potency entry in assay [9], in [10], in assay [11] and in [13] was “inactive” each time. For the same compound, the max response in assay [12] is 6.46% and 2.42%. For the same compound, the activation in [14] is 2.17% (inactive) and 5.16% (inactive). Further, the Potency in assay [15] was 1.33 µM (active).
